Screening results from PubChem.
Compounds with a hit are over-represented: about 15% of the library has one in this group of screens.
HCMV inh = blocks human cytomegalovirus replication; HFF cells, HCMV-luciferase reporter, 72 h; active compounds read low; activity change, negative = inhibition, % at 57.5 µM; 4.5% of 410,000 active; in the data active = activity change below about -60%; inconclusive = no clear call, values can overlap the other calls; inactive = above about -39%; also: % is scaled to controls: 0 for no effect and ±100 for the full control effect
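Cell-based, HFFs, 1000 cells/well, 16 h 37C; cpds in DMSO + HCMV-luc, MOI 1 PFU/cell; 72 h 37C; OneGlo luminescence after 5 min RT; norm. to buffer vs Salinomycin 10uM.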
Pf growth 48h = inhibits P. falciparum growth in the first generation, 48 h. Potency, µM (series often up to 28.7 µM), inactives show top-dose activity change, negative = inhibition, usual class: inhibitors. P. falciparum luciferase growth in erythrocytes, 48 h. 5.9% of 310,000 active. AID 504832; also: potency is read from the fitted curve at half-maximal effect; % is scaled to controls: 0 for no effect and ±100 for the full control effect
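Read-out is firefly luciferase luminescence from an integrated reporter in P. falciparum, so falling signal marks reduced parasite growth. Infected erythrocytes were at 2% hematocrit and 0.1% parasitemia (final) in Albumax-supplemented RPMI 1640.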
HCV inh = blocks hepatitis C virus; Huh7.5.1 HCVcc-Cre infection, luciferase reporter, 44 h; Potency, µM (doses to about 41.8 µM), without a hit: top-dose activity change, negative = inhibition, hits mostly inhibitors; 3.4% of 340,000 active; AID 651820; also: potency is read from the fitted curve at half-maximal effect; % is scaled to controls: 0 for no effect and ±100 for the full control effect
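Luciferase read-out (15 sec integration) after a 15 min room-temperature substrate step quantifies HCVcc-Cre infection. Cells, 1,000 per well, had compound added 4 h post-plating, then virus at ~0.5 moi, and were cultured 44 h.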
SARS PLP yeast = SARS-CoV PLP inhibition in yeast; S. cerevisiae expressing SARS-CoV PLpro, growth rescue; Potency, µM (top dose mostly 32.9 µM), inactives show top-dose activity, positive = growth rescue, most hits filed as activators; 0.19% of 330,000 active; AID 485353; calls by dose curve; also: potency is read from the fitted curve at half-maximal effect; 0% is about no effect; nearly all actives have a fitted effect of over 55% in size
Sm TGR block = blocks Schistosoma mansoni thioredoxin glutathione reductase | Q962Y6 | Potency, µM (doses to about 114 µM), for the others: at the highest dose activity change, negative = inhibition, usual class: inhibitors | purified TGR, DTNB reduction, TNB absorbance 405 nm | 3% of 360,000 active; also: potency is read from the fitted curve at half-maximal effect; % is scaled to controls: 0 for no effect and ±100 for the full control effect; nearly all actives have a fitted effect of over 60% in size
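Kinetic colorimetric format: TGR-catalysed, NADPH-driven DTNB reduction monitored via TNB absorbance. Enzyme dispensed at 20 nM; compound exposure 15 min at room temperature before reaction start.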
Pf growth 96h = inhibits malaria parasite growth, 96 h; P. falciparum luciferase reporter growth, 96 h; Potency, µM (series often up to 28.7 µM), for inactives: at the highest dose activity change, negative = inhibition, usual class: inhibitors; 6.9% of 320,000 active; AID 504834; also: potency is read from the fitted curve at half-maximal effect; % is scaled to controls: 0 for no effect and ±100 for the full control effect
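Luminescence readout: decreased luciferase signal marks inhibited growth of reporter-expressing P. falciparum in infected red cells (2% hematocrit, 0.05% parasitemia final), exposed to compound two generations (96 h, 37 C, 5% CO2).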
* hit, by the source's call; u = inconclusive; x = no result given. Unless noted, calls follow the shape of the dose curve; as a rule, active = well fitted curve in the direction sought with a large enough effect; inconclusive = small, poorly fitted or top-dose-only effect, or another doubt; inactive = no such curve, though single readings can be large; an effect the other way counts as inactive or inconclusive.

SMILES	HCMV inh	Pf growth 48h	HCV inh	SARS PLP yeast	Sm TGR block	Pf growth 96h
O=C(NCC1COCCO1)c1ccc(OC2CCN(CCc3ccccc3)CC2)cc1 (stereo unspecified)	38	1%	10%	-1%	-4%	2%
Nc1cc2c3ccccc3ccc2c2ccccc12	29	x	u	x	x	x
CCN(CC)S(=O)(=O)c1ccc2c(c1)N(CC(=O)NCCCN1CCN(c3cc(C)ccc3C)CC1)C(=O)CO2	-99*	x	x	x	6%	x
CSc1nc(Oc2ccc(F)cc2)c2ccccc2n1	u	-18%	u	8%	2%	u
O=C(Cc1ccc(Cl)cc1)NNC(=S)NC(=O)c1cccnc1	11	-66%	5%	2%	x	4.1µM*
CCOC(=O)C1=C(c2ccc(OC)cc2)OC(N)=C(C#N)C1c1cccnc1 (stereo unspecified)	-5	27%	27%	0%	11µM*	0%
Cc1cc(C)c2c(=O)cc(CSc3nnc(-c4ccccc4)n3C)[nH]c2c1	-17	x	x	x	-4%	x
Cc1ccc(C2(c3noc(CN(C)CCO)n3)CCCC2)cc1	-13	u	6%	0%	-11%	0%
COc1ccc(C(O)(CCN2CCCCC2)C2CCCCC2)cc1 (stereo unspecified)	u	0%	-27%	1%	1.4µM*	5%
Cc1ccc2nc(CSc3nnc(NC(=O)COc4ccccc4F)s3)cc(=O)n2c1	-12	x	x	x	-4%	x
CCN(CC)c1ccc2cc(-c3nc4ccccc4[nH]3)c(=O)oc2c1	x	134%	u	-2%	-1%	214%
CCN(CC(=O)N1CCCC1)S(=O)(=O)c1ccc(Br)cc1	-1	u	6%	-1%	2%	0%
COC(=O)c1ccc(NC(=O)CC2C(=O)N(c3cccc(C)c3)C(=O)N2Cc2ccco2)cc1 (stereo unspecified)	-8	x	x	x	-14%	x
CC1(CCC(=O)O)C(=O)CCC2C1CCC1(C)C2CCC1(C)O (stereo unspecified)	-11	x	31%	x	x	x
C=C(C)CNC(=S)N/N=C/c1ccc([N+](=O)[O-])cc1	-19	12µM*	-20%	4%	-2%	15%
Oc1ccccc1CNc1ccc2c(c1)OCCO2	u	144%	13%	-1%	u	70%
O=C(NCCc1ccccc1)c1csc(C(O)Cc2ccc(F)cc2)n1 (stereo unspecified)	7	x	x	x	x	x
O=C(CSc1nc(-c2ccccc2)[nH]c1-c1ccccc1)Nc1ccc2c(c1)OCO2	-109*	x	x	x	7%	x
Cc1nc(C)c(C(=O)N2CCCC(C(=O)c3cc(F)ccc3F)C2)s1 (stereo unspecified)	14	25%	-6%	15%	1%	5.9µM*
c1ccc(CN2CCN(c3nc(-c4ccccn4)nc4ccccc34)CC2)cc1	-99*	1.7µM*	9%	6%	-15%	-99%
Cc1cccc(-c2nnc3sc(-c4ccccc4)nn23)c1	-2	14%	u	1%	-25%	2.3µM*
COc1ccccc1CNC(=O)c1cccc(S(=O)(=O)N2CCN(c3ccc(F)cc3)CC2)c1	-21	10µM*	11µM*	-12%	-2%	u
CC(C)NC(=O)COC(=O)Cn1[nH]c(=O)c2ccccc2c1=O	-21	8%	5%	2%	-5%	20%
Cc1ccc(OCc2cc(C(=O)NCC3COCCO3)no2)cc1C (stereo unspecified)	58	-6%	15%	-4%	2%	10µM*
C[C@@H]1CN([C@@H](C)CO)C(=O)c2cc(Br)cnc2O[C@H]1CN(C)C(=O)Nc1ccc(F)cc1	18	x	x	x	x	x
SMILES	HCMV inh	Pf growth 48h	HCV inh	SARS PLP yeast	Sm TGR block	Pf growth 96h
CC(C)C(C(=O)OCC(=O)c1ccccc1)N1C(=O)C2C3C=CC(C3)C2C1=O (stereo unspecified)	-7	9%	-5%	0%	x	12%
COc1ccc(OCc2nc3ccccc3n2Cc2ccccc2Cl)cc1	3	x	x	x	1%	x
CCOC(=O)c1cnc(-n2nc(C)cc2C)nc1Nc1ccccc1OC	x	u	x	-7%	-16%	u
Cc1ccc(O)c(C(=O)c2cnc3c(c2)COc2ccccc2-3)c1	-66*	4.1µM*	10µM*	-51%	0%	u
Cc1cc(C)cc(Nc2ncc3c(n2)CC(c2ccco2)CC3=O)c1 (stereo unspecified)	1	-19%	-16%	-22%	50µM*	12%
C=CCC1(C(C)CCC)C(=O)N=C(S)NC1=O (stereo unspecified)	x	-1%	x	x	x	-15%
Cc1c(C)n(Cc2ccc(F)cc2)c2ccc(C(=O)NCCCN3CCOCC3)cc12	u	9.3µM*	u	2%	-19%	33%
NCCCC[C@H]1CN=C(N)N1CCc1cccc2ccccc12	15	x	4%	x	x	x
COc1ccc(S(=O)(=O)Nc2cccc(S(=O)(=O)N3CCCCCC3)c2)cc1	6	2%	7%	8%	-1%	u
COc1cc(-c2cc3nc(NCc4ccco4)ccn3n2)cc(OC)c1OC	167	x	x	x	x	x
O=C1CSC(=S)N1c1cccc(O)c1	-35	29%	-2%	-11%	-6%	31%
Cc1ccc(-n2cnc3cc(C(=O)NCc4ccc(F)cc4)ccc32)c(C)c1	-20	x	x	x	4%	x
Cc1ccc(-n2nc3c(=O)n(C(C)C(=O)NCc4ccc(OC(C)C)cc4)nc(C)c3c2C)cc1 (stereo unspecified)	-77*	x	x	x	-14%	x
CCOC(=O)c1ccc(N2CCN(c3ccccc3F)CC2)c(NC(=O)Nc2cccc(OC)c2)c1	5	5.2µM*	u	0%	-3%	u
CC(NC(=O)Nc1cc(Cl)ccc1Cl)c1c(-n2cccc2)sc2c1CCCC2 (stereo unspecified)	-40	x	x	x	0%	x
Cn1c(C23CC4CC(CC(C4)C2)C3)n[nH]c1=S	7	u	-2%	13µM*	2%	42%
Cc1noc(-c2ccc(NCc3ccccc3)c([N+](=O)[O-])c2)n1	53	x	x	x	-2%	x
COc1cc(C(=O)NCCCN(C)C)ccc1OCC(=O)Nc1cccc(C(F)(F)F)c1	-28	u	u	-5%	24%	0%
